Pf Dd2 growth: inhibitors of Plasmodium falciparum Dd2 growth. P. falciparum Dd2 growth, SYBR Green, 72 h. Potency, µM (titrated, usually from 28.9 µM), actives largely listed as inhibitors. actives 4.3% (n = 120,000). AID 1347417; active means well fitted inhibition curve with a large enough effect; further: nearly all actives have a fitted effect of over 65% in size
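Infected erythrocytes (Dd2, 0.3% parasitemia, 2.5% hematocrit final) are added to compound in RPMI-1640/Albumax II medium, grown 72 h at 37C in low oxygen, then lysed with saponin/Triton-X containing SYBR Green and read by fluorescence.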
Hits are given with their value; - = inactive; [ ] = dose if it differs, or a comment. Many of the other results were omitted from the sample, so hits are more common in it than they were.

SMILES	Pf Dd2 growth
Cc1cccc(C(=O)N2CCc3cc(CNC(=O)c4ccco4)ccc32)c1	-
COCCN1C(=O)c2ccccc2C(C(=O)Nc2cc(OC)cc(OC)c2)C12CCCC2 (centres undefined)	11.2µM
O=C(Nc1ccc(Cl)cc1)N1CCC2(CC1)CCN(Cc1cccs1)c1ccccc1O2	1.41µM
COc1ccc(C[C@H](NC(=O)[C@@H]2C[C@H](NC(=O)Nc3cccc(OC)c3)CN2C(=O)c2cccn2C)C(N)=O)cc1	-
CCN(C(=O)Cn1ccn2nc3c(c2c1=O)CCCC3)c1ccccc1	-
COc1ccccc1CN1CCCn2nc(C)c(-c3ccccc3[S+](C)(=O)[O-])c21	-
CCOc1ccccc1C(=O)N1CCC(Oc2nccnc2N(C)C)C1 (centres undefined)	-
Cc1cccc(O[C@H]2COCCN(C(=O)c3cc(C)nn3C)C2)n1	-
CC(=O)NC1CC2(CCN(C(=O)Cc3ccc(O)cc3)CC2)c2ccccc21 (centres undefined)	-
O=C(NCc1cccc(Cl)c1)c1cc2c(s1)CCN(C(=O)c1ccccc1)C2	10µM
CN(Cc1cnccn1)C(=O)CC(c1ccccc1)c1ccccc1Cl (centres undefined)	-
N[C@H]1[C@H](O)[C@@H](N2CCC(Cc3ccccc3)CC2)[C@@H]2OC[C@H]1O2	-
COc1ccc(C(=O)N[C@@H]2CCC[C@@H]2C(=O)NCc2cc(OC)ccc2OC)cc1	-
CC(C)CC1=NS(=O)(=O)c2cc(NC(=O)C3CC3)ccc2N1c1ccccc1	2µM
CCn1cc(S(=O)(=O)N2CCC(N3C(=O)C(OC)C34CCOCC4)CC2)cn1 (centres undefined)	-
CCn1ncc(C(=O)N2C[C@@H](COC)[C@H](c3nc(C4CC4)no3)C2)c1C	-
COCCN1CC2CN(C(=O)CCCc3ccccc3)CC(C1)O2	11µM
Cc1ccc(C(=O)N2CCc3sc(C(=O)NCc4cccc(F)c4)cc3C2)cc1	-
O=C(c1ccc(C(F)(F)F)cc1)N1CCCC2(CN[S+](=O)([O-])c3ccccc3N2)C1 (centres undefined)	-
Cc1cc(C(F)(F)F)n2ncc(C(=O)N3C[C@@H](C)[C@](O)(C4CCC4)C3)c2n1	14.1µM
Cc1ccc(N2CC(C(=O)Nc3ccc(Cl)cc3Cl)CC2=O)cc1 (centres undefined)	-
CCn1ccc(C(=O)N2C[C@@H](COC)[C@H](c3nc(C4CC4)no3)C2)n1	-
O=C1CCN(C(=O)C2CCCCC2)CCCC(C(=O)NCc2ccccc2)CCN1 (centres undefined)	-
O=C(O)CCC(=O)N[C@H]1CO[C@H]2[C@@H]1OC[C@@H]2n1nnnc1Oc1ccc2c(c1)OCO2	-
Cc1cc(Nc2cccc(Cl)c2)nc2ccc(NC(=O)Cc3ccc(Cl)cc3)cc12	-
SMILES	Pf Dd2 growth
Cc1ccc(C2Cn3nnc(C(=O)NCc4ccc(F)cc4)c3CO2)cc1 (centres undefined)	-
O=C(N[C@@H]1CN(Cc2cccc(F)c2)C[C@H]1CO)c1ccccc1	-
CCC(C)C(=O)N1CCC2(CC1)CN(Cc1ccc(OC)cc1)C2=O (centres undefined)	-
O=C(NCc1ccco1)C1CC(=O)N(c2n[nH]c3ccccc23)C1 (centres undefined)	-
COCC(=O)Nc1ccc(-c2noc([C@@H]3CCCN3Cc3ccc(F)cc3)n2)cn1	-
COc1cccc(NC(=O)Cn2c(=O)n(-c3ccccc3)c(=O)c3c4c(sc32)CCCC4)c1	-
CCOc1cc(=O)n2c(c1C(=O)NCC1CCCO1)CCCCC2 (centres undefined)	-
CC(C)c1ccc(CN2CCC3(CC2)OCCN(C)C3=O)cc1	-
O=[S+]1([O-])NCC2(CCN(CC3CCCCC3)C2)Nc2ccccc21 (centres undefined)	4.47µM
COc1ccc(C2=CC(c3ccccc3Cl)n3nc(-c4ccc(C)cc4)nc3N2)cc1 (centres undefined)	11µM
O=C(c1cccc2nccnc12)N1CCc2c(ncnc2N2CCOCC2)C1	-
N#Cc1ccc(CN2CCCCCCNC(=O)CC2c2ccccc2)cc1 (centres undefined)	-
COC(=O)c1ccc2nc(C[C@@H]3C[C@@H](C(C)C)[C@H](CNCc4ccc(OC)cc4O)C=C3C)[nH]c2c1	-
Cc1cnc(C(=O)N2C[C@@H](Oc3cccnc3)C[C@H]2C(=O)NC2CC2)cn1	-
O=C(C1CC1)N1CCC(Cc2nncn2-c2ccccc2)C1 (centres undefined)	-
CCOC(=O)N1CCc2c(sc3c2c(=O)n(-c2ccc(CC)cc2)c(=O)n3Cc2ccc(F)cc2Cl)C1	10µM
Cc1noc(C)c1CC(=O)NC1CCc2nn(C)c(=O)n2CC1 (centres undefined)	-
O=C(NCCCN1CCCC1=O)C1Cn2cccc2C(=O)N1Cc1ccccc1 (centres undefined)	-
COc1ccc(-c2cc(N3CCCC(NC(=O)c4cc(Cl)ccc4OC)C3)n[nH]2)cc1 (centres undefined)	-
Cc1ccc(-c2cnc(C3CC3)o2)cc1S(=O)(=O)Nc1cccc(C#N)c1	-
COc1ccc(-c2nnc(C[C@@H]3C[C@@H](C(C)C)[C@H](CN4CCN(C)CC4)C=C3C)o2)cc1	-
CO[C@H]1C(=O)N(C(C)C)[C@H]1C1CCN(C(=O)c2cnc(C)cn2)CC1	-
CN(C)[C@@H](Cc1ccccc1)C(=O)N1CCC(N2CCC(O)CC2)CC1	-
COc1ccc2[nH]c3c(c2c1)CCNC31CCN(C(=O)c2cnn(C)c2)CC1	-
Cc1ccc(C(=O)N2CCC[C@H]2c2nc(-c3ccccc3)no2)c(C)c1	-
SMILES	Pf Dd2 growth
CCN(CC)CC[C@H]1CN(C(=O)NC(C)C)CC[C@H]1CC(=O)O	-
O=C(NCCc1ccc(Cl)cc1)c1nc(-c2ccc(Cl)cc2Cl)c2cnccn12	4.5µM
O=C(NC1CCS(=O)(=O)C1)c1cc2c(s1)CN(C1CCCC1)C2 (centres undefined)	-
CC(=O)N1CCN(c2ncnc3c2CN(c2ccccc2C)C(=O)CN3C)CC1	-
O=C(c1ccc(C2CCNC2)cc1)N(Cc1ccccc1)CC1CCC1 (centres undefined)	13µM
Cc1ccc(NC(=O)C(=O)NCC2(c3ccccc3)CCCC2)cc1C	-
OCC1CN(C2CCC2)CC12CCN(Cc1ccc[nH]1)CC2 (centres undefined)	-
O=C(c1cccnc1)N1CCCC1c1nc(CCOCC2CC2)no1 (centres undefined)	-
COc1ccccc1-c1[nH]nc2ncc(-c3ccccc3C)nc12	13µM
COc1ccc(-c2ccc(NS(=O)(=O)c3ccccc3)cc2)nn1	-
C#CCn1c(=O)n(-c2cccc(Cl)c2C)c(=O)c2c3c(sc21)CN(C(C)=O)CC3	-
O=C(NCc1ccccn1)C1CCN(C(=O)c2ncn3c2COC(c2ccc(Cl)cc2)C3)CC1 (centres undefined)	-
O=C1CC(c2ccccc2)N(C(=O)CNS(=O)(=O)c2ccc3c(c2)OCCO3)CCCCCN1 (centres undefined)	-
Cn1nc(OC(C)(C)C(=O)NCCc2ccccc2)c2cc(CN3CCCC3)ccc21	-
O=c1[nH]c(N2CCOCC2)nc2c1CCN(Cc1ccc(Cl)cc1F)CC2	0.32µM
Cn1cccc1C(=O)NCC(=O)N1CCCCCCNC(=O)CC1c1ccccc1 (centres undefined)	-
CS(=O)(=O)N1CCC2(CC1)NCCc1c2[nH]c2ccccc12	-
CCCN1C(=O)CN(C2CCCCC2)C(=O)C1c1ccc(OC)c(OC)c1 (centres undefined)	-
